The record followed here is PubChem BioAssay (EPA / NIEHS).

Active and inactive are the calls of the source. How the source made its calls: active means hit-call score of the fitted dose curve at least 0.9, where 1 is the maximum; inactive means score below 0.9.

One may read the AC50 as the concentration giving half of the maximal activity seen.

This assay can be described thus: ATG_M_32_CIS: Attagene CIS-FACTORIAL HepG2 Assay for M32 Transcription Factor (Internal Marker) (AID 2282949).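 Further: background control marker of the multiplexed CIS panel rather than a real target.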 The following applies: HepG2 Attagene cis-factorial M32 reporter, mRNA; actives raise or lower the signal. The method, then: ATG_CIS is a cell-based, multiplexed-readout assay that uses HepG2, a human liver cell line, with measurements taken at 24 hours after chemical dosing in a 24-well plate.ATG_M_32_CIS is one of 52 assay component(s) measured or calculated from the ATG_CIS assay. It is designed to make measurements of mRNA induction, a form of inducible reporter, as detected with fluorescence intensity signals by Reverse transcription polymerase chain reaction (RT-PCR) and Capillary electrophoresis technology.Data from the assay component ATG_M_32_CIS was analyzed into 1 assay endpoint. This assay endpoint, ATG_M_32_CIS, was analyzed with bidirectional fitting relative to DMSO as the negative control and baseline of activity. Using a type of inducible reporter, measures of mRNA for gain or loss-of-signal activity can be used to understand the background control at the transcription factor-level as they relate to the gene . Furthermore, this assay endpoint can be referred to as a secondary readout, because this assay has produced multiple assay endpoints where this one serves a background control function. To generalize the intended target to other relatable targets, this assay endpoint is annotated to the background measurement intended target family, where the subfamily is internal marker.
Human liver HepG2 cells are transiently transfected with multiple reporter transcription units (MRTUs) in 6-well plates using FuGene 6 reagent (Roche; 3 ml FuGene/1 mg DNA). The MRTU constructs are regulated by a cis-regulating element (promoter). […] A major difference between the CIS and TRANS system is that in CIS activities of endogenous TFs are measured, whereas the TRANS assay evaluates changes in activities of exogenous, chimeric NR-Gal4 proteins. […] At the end of 24 hour incubation, total RNA was isolated using TriZol reagent (Invitrogen). The isolated RNA is then reverse-transcribed using oligo(dT) primer and Mo-MLV reverse transcriptase (Invitrogen) with DNAse I (Ambion) treatment for 30 min. The one-tenth of the produced cDNA was amplified by PCR using Taq DNA polymerase (Invitrogen) and two reporter sequence-specific primers. The PCR products were fluorescently labeled by primer extension with 6-arboxyfluorescein (6-FAM) 5'-labeled reporter sequence-specific primer (2 min at 95 C, 20 s at 68 C and 10 min at 72 C) and these products were digested with 5U of HpaI (New England Biolabs) for 2h at 37 C. The fragments were purified using Qiaquick PCR columns (Qiagen), analyzed on an ABI 3130xL genetic analyzer (Applied Biosystems) with peak positions identified by using a set of X-rhodamine (ROX)-labeled MapMarker1000 molecular weight standards (BioVentures). The raw capillary electrophoresis data was processed using Attagraph software (Attagene).
Consider `OCC1CO1` (stereo not given), for which the compound was classed as inactive.

For `CC1(C)CN=C(NN=C(/C=C/c2ccc(C(F)(F)F)cc2)/C=C/c2ccc(C(F)(F)F)cc2)NC1`, the AC50 was 17.4 µM (active).

As to `O=C(O)C(F)(F)C(F)(F)C(=O)O`, the compound was classed as inactive.

Turning to `CCCCc1ccc(O)cc1`, the outcome was inactive.

In the case of `NNC(N)=S`, the result was inactive.

With `O=C(O)C1C(C(=O)O)C2(Cl)C(Cl)=C(Cl)C1(Cl)C2(Cl)Cl` (stereo not given), the call was inactive.

As for `C=CC(=O)OCC(F)(F)C(F)F`, the result was inactive.

Take `O=C(O)C(F)(OC(F)(F)C(F)(F)C(F)(F)F)C(F)(F)F` (stereo not given): the result was inactive.

As to `O=C(CBr)OCc1ccccc1`, the result was inactive.

As for `CCCCN(CCCC)N=O`, the outcome was inactive.

As to `O=[N+]([O-])c1ccc(Cl)c(Cl)c1`, the call was inactive.

For the compound `Cc1ccc(C(=O)Cl)cc1`, the outcome was inactive.

Take `O=[N+]([O-])c1ccccc1`: the compound was called inactive.

Regarding `CC(C)Nc1ccc(Nc2ccccc2)cc1`, the call was inactive.

As for `CCOS(=O)(=O)OCC`, the call was inactive.

Consider `Nc1ccc(Sc2ccc(N)cc2)cc1`, for which the outcome was inactive.

With `ClC1=C(Cl)C2(Cl)C3C(Cl)C(Cl)CC3C1(Cl)C2(Cl)Cl` (stereo not given), the compound was classed as inactive.

As for `O=[N+]([O-])c1cc(Cl)ccc1Cl`, the result was inactive.

As to `CC1=C(C(=O)Nc2ccccc2)S(=O)(=O)CCO1`, the result was inactive.

Consider `CCOP(=S)(OCC)SCS(=O)(=O)CC`, for which the compound was classed as inactive.

In the case of `O=P(Oc1ccccc1)(Oc1ccccc1)Oc1ccccc1`, the compound was called inactive.

For the compound `CCOC(=O)c1ccccc1N`, the compound was classed as inactive.

On to `O=c1ssc(Cl)c1Cl`, for which the compound was classed as inactive.

Consider `O=NN1CCCC1`, for which the compound was classed as inactive.

Consider `O=S(=O)(c1ccc(O)cc1)c1ccc(O)cc1`, for which the call was inactive.

For `CCN(CC)c1ccccc1`, the compound was called inactive.

Turning to `[N-]=[N+]=[N-]`, the compound was classed as inactive.

Take `Cc1cccc(N)c1`: the compound was classed as inactive.

On to `Nc1ccc(Cl)cc1`, for which the result was inactive.

`CCCCC(CC)COC(=O)c1c(Br)c(Br)c(Br)c(Br)c1C(=O)OCC(CC)CCCC` (stereo not given): the outcome was inactive.

As to `Nc1ccc2ccccc2c1`, the compound was called inactive.

Consider `CC(C)CBr`, for which the call was inactive.

For `O=C(O)C(Cl)Cl`, the outcome was inactive.

In the case of `CC(=O)c1ccc(-c2ccccc2)cc1`, the result was inactive.

With `ClC(Cl)=C(c1ccc(Cl)cc1)c1ccccc1Cl`, the result was inactive.

For `CCCCOCCOP(=O)(OCCOCCCC)OCCOCCCC`, the call was inactive.

As for `COC(N)=O`, the outcome was inactive.

For `CN(C)C(=O)Cl`, the compound was called inactive.

In the case of `CCOC(=O)c1ccccc1C(=O)OCC`, the compound was called inactive.

Turning to `ClC(Cl)(Cl)c1ccccc1`, the result was inactive.
